This is a sample that favours compounds with a hit; in the whole collection about 2.2% have one here.
MITF TRPM1 inh – inhibitors of MITF-driven TRPM1 promoter in melanoma cells. AID 488899. actives 0.83% (n = 330,000). inhibition, % at 12.5 µM. SK-MEL-5 TRPM1 promoter luciferase, 24 h;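 active = mean inhibition across replicates of 60% or more, whatever share of single replicates reaches that level; inconclusive = some that reach 60%, reason not given; inactive = mean inhibition across replicates below 60%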
EBV LMP1 NFkB – inhibitors of Epstein-Barr LMP1-induced NF-kappaB reporter; LMP1-induced NF-kappaB luciferase reporter cells, luminescence; inhibition, % at 12.5 µM; actives 0.69% (n = 350,000); AID 504558; in the data active = inhibition above about 41%; inconclusive = no clear call, values can overlap the other calls;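 also: 0% = neutral control wells and 100% = reference inhibitor control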
Shn3 inh set2 – Schnurri-3 reporter inhibition in Clone20 osteoblasts; AID 588674; inhibition, % at 12.5 µM; actives 0.52% (n = 360,000); Clone20 osteoblast Shn3 3'UTR firefly luciferase, 24 h;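 active = mean inhibition of at least 75% with every replicate also reaching 75%; inconclusive = mean inhibition at least 75% but some replicate below; inactive = mean inhibition below 75%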;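 also: 0% = median of neutral control wells and 100% = pilot-screen positive control compound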
EWS-Fli block – inhibitors of EWS/Fli oncoprotein transcriptional activity; A673 NR0B1-luciferase reporter, viability-normalised; actives 0.67% (n = 350,000); AID 651661; inhibition, % at 12.6 µM;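 active = mean inhibition of at least 50% after viability correction, with every replicate also passing that limit; inconclusive = mean reaches 50% but only one of two replicates passes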;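 also: firefly luciferase signal divided by Alamar Blue viability fluorescence both relative to DMSO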
PAX8 inh HTS – lowers PAX8-driven luciferase in RMG-I cells | inhibition, % at 12.6 µM | RMG-I TPO-luciferase reporter, SteadyGlo, 24 h | actives 1.2% (n = 360,000);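 active = mean replicate inhibition at least 60% with every replicate also reaching 60%; inconclusive = only one of the two criteria is met; inactive = mean below 60% and not all replicates reaching 60%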;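 also: luciferase light reporting Pax8 driven TPO promoter activity; plate controls were median of neutral control wells for no effect and mitoxantrone controls for full effect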
LGR2 antag – Drosophila LGR2 receptor signaling inhibition; AID 720647; HEK293 LGR2, CRE-luciferase, bursicon-stimulated, 4 h; actives 0.35% (n = 380,000); inhibition, % at 9.99 µM;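 active = drop in luminescence signal, shown as inhibition above about 50% in the replicate tests, limit read from the data, passing the limit was not always enough; inconclusive = probably only some replicates passing the limit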;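 also: agonist challenge used bursicon conditioned medium at about half maximal strength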
* marks the source's active call; other numbers are inactive results.

COc1ccc(-c2cc(C(=O)Nc3cccc(O)c3)no2)cc1 was read as MITF TRPM1 inh 9, EBV LMP1 NFkB 4, Shn3 inh set2 2, EWS-Fli block 69*, PAX8 inh HTS -16 and LGR2 antag 35.
`Cc1ccc2nc(Cl)c3nnnn3c2c1` gave MITF TRPM1 inh 40, EBV LMP1 NFkB -13 and Shn3 inh set2 97*.
O=C(C[C@@H]1C[C@H]2c3cc(NS(=O)(=O)c4ccc(F)cc4)ccc3O[C@H]2[C@@H](CO)O1)NCc1ccc(-c2ccccc2)cc1 was read as EWS-Fli block -10, PAX8 inh HTS 73* and LGR2 antag 16.
For CCCNC(=O)Nc1ccc2c(c1)C(=O)N(C)C[C@H](OC)[C@H](C)CN(C(C)=O)[C@@H](C)CO2 the results were EWS-Fli block -5, PAX8 inh HTS -3 and LGR2 antag -5.
`C/C(=N\NC(=O)c1cccc2ccccc12)c1ccccn1` gave MITF TRPM1 inh 76*, EBV LMP1 NFkB 34, Shn3 inh set2 90*, EWS-Fli block -32, PAX8 inh HTS 65* and LGR2 antag 9.
CCCCCCN1C[C@H](n2cc(-c3ccc(F)cc3)nn2)[C@@H](O)C[C@@H]1c1ccc(Cl)cc1 was read as EBV LMP1 NFkB -16, Shn3 inh set2 95*, EWS-Fli block 41, PAX8 inh HTS 6 and LGR2 antag 8.
`O=S1(=O)Nc2c(ccc3cccnc23)-c2ccccc21` gave MITF TRPM1 inh 77*, EBV LMP1 NFkB 7 and Shn3 inh set2 88*.
Screening N#Cc1c(NCc2ccccc2)ccnc1NCc1cccnc1 returned MITF TRPM1 inh 26, EBV LMP1 NFkB 7, Shn3 inh set2 85* and PAX8 inh HTS 19.
Screening CCNC(=O)C[C@H]1CC[C@@H]2[C@@H](COc3ccc(NC(=O)Nc4ccc(Cl)cc4)cc3C(=O)N2C)O1 returned EWS-Fli block -10, PAX8 inh HTS 2 and LGR2 antag -7.
`COc1cccc(S(=O)(=O)N(C)C[C@@H]2OCc3ccccc3-c3ccccc3C(=O)N([C@@H](C)CO)C[C@@H]2C)c1` gave EWS-Fli block 0, PAX8 inh HTS 91* and LGR2 antag 22.
`CC=Cc1ccc2n(c1=O)C[C@@H]1[C@@H](CO)[C@H](C(=O)N[C@@H](C)c3ccccc3)N(C)[C@H]21` (mixture of isomers) gave EWS-Fli block 7, PAX8 inh HTS 5 and LGR2 antag -7.
Screening C[C@@H]1CN([C@H](C)CO)C(=O)c2c(c3ccccc3n2C)-c2ccccc2CO[C@H]1CN(C)S(=O)(=O)c1cccc(F)c1 returned EWS-Fli block -2, PAX8 inh HTS 93* and LGR2 antag 34.
CCOc1ccc2nc(NC(=O)Nc3ccccc3)sc2c1 was read as MITF TRPM1 inh -58, EBV LMP1 NFkB -65 and Shn3 inh set2 -27.
`CC(C)NC(=O)Nc1ccc2c(c1)CC(=O)N([C@@H](C)CO)C[C@@H](C)[C@H](CN(C)C(=O)Nc1ccc3c(c1)OCO3)O2` gave EWS-Fli block 0, PAX8 inh HTS -31 and LGR2 antag 2.
COc1ccc(NC(=O)Cn2c(=O)n(-c3ccc(CC(=O)NCc4ccco4)cc3)c(=O)c3ccccc32)cc1 was read as MITF TRPM1 inh 71*, EBV LMP1 NFkB 4, Shn3 inh set2 8, EWS-Fli block 10, PAX8 inh HTS 38 and LGR2 antag -8.
For CC(=O)c1c(C)[nH]c(C(=O)OCCOc2ccccc2)c1C the results were MITF TRPM1 inh 11, EBV LMP1 NFkB 33, Shn3 inh set2 52, EWS-Fli block -15, PAX8 inh HTS 18 and LGR2 antag 68*.
Screening COc1ccc(COc2cc(-c3cccc(OC)c3)nc3ccc(NC(=O)c4cccnc4)cc23)cc1 returned MITF TRPM1 inh 4, EBV LMP1 NFkB -14, Shn3 inh set2 10, EWS-Fli block 14, PAX8 inh HTS 65* and LGR2 antag 37.
`CO/N=C(\Cn1ncc(NC2CCCCC2)c(Br)c1=O)c1ccc(Cl)cc1` gave MITF TRPM1 inh 10, EBV LMP1 NFkB 12 and Shn3 inh set2 88*.
For COc1ccc2c3c(n(C)c2c1)[C@@H](CO)N(CC1CC1)CC31CCN(C(=O)CN(C)C)CC1 the results were EWS-Fli block -5, PAX8 inh HTS -34 and LGR2 antag -6.
CN(Cc1cccc(F)c1)C(=O)CN1CCN(S(=O)(=O)c2ccc3c(c2)OCCCO3)CC1 was read as MITF TRPM1 inh -9, EBV LMP1 NFkB -3, Shn3 inh set2 -7, EWS-Fli block 6, PAX8 inh HTS 7 and LGR2 antag -1.
COc1ccc(OC)c(CCNC(=O)Cn2nc(C)c3c(C)n(-c4ccc(C)cc4)nc3c2=O)c1 was read as MITF TRPM1 inh 47, EBV LMP1 NFkB 1, Shn3 inh set2 59, EWS-Fli block 16, PAX8 inh HTS 71* and LGR2 antag 12.
`C[C@@H]1CN([C@H](C)CO)C(=O)c2cc(NS(=O)(=O)c3ccccc3)ccc2O[C@@H](C)CCCCO[C@@H]1CN(C)C` gave EWS-Fli block -2, PAX8 inh HTS 2 and LGR2 antag 3.
Screening O=C1CN(S(=O)(=O)c2ccccc2)C[C@@H]2[C@H](c3ccc(C#Cc4ccccc4)cc3)[C@H](CO)N12 returned LGR2 antag -10.
Screening COc1ccc(S(=O)(=O)Nc2ccc3c(c2)C(=O)N([C@H](C)CO)C[C@H](C)[C@H](CN(C)C(=O)c2ccccc2)OCCCC[C@H](C)O3)cc1 returned EWS-Fli block 8, PAX8 inh HTS -5 and LGR2 antag -9.
`Cc1cc(C)cc(OCC(O)CN2CCC(CN3C(=O)c4cccc5cccc(c45)C3=O)CC2)c1` (stereo unspecified) gave MITF TRPM1 inh 71*, EBV LMP1 NFkB 24, Shn3 inh set2 73, EWS-Fli block 29, PAX8 inh HTS 67* and LGR2 antag 5.
Screening Cc1nn(-c2ccccc2)c(Cl)c1CN(C(=O)CCl)c1ccc(Cl)cc1 returned MITF TRPM1 inh 91*, EBV LMP1 NFkB 7, Shn3 inh set2 96*, PAX8 inh HTS 100* and LGR2 antag 0.
`CCCNC(=O)N1[C@@H](CO)[C@@H](c2ccccc2)[C@@H]1CNC(=O)c1cccc(F)c1` gave EWS-Fli block 7, PAX8 inh HTS -61 and LGR2 antag -7.

Screening data deposited in PubChem by Broad Institute.
